Experiment [1] deals with Bile acid receptor (Homo sapiens) (UniProt Q96RI1). Put plainly: qHTS assay for small molecule antagonists of farnesoid X receptor signaling (AID 588526). Note: % is set by controls: 0 for no effect and ±100 for the full control effect. In short, it runs like this: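 Antagonist mode: titrated compounds tested against chenodeoxycholic acid stimulation (normalized to 50 uM CDCA and DMSO) in GeneBLAzer HEK293T cells for 16 h. Beta-lactamase read by CCF4 fluorescence; IC50 from Hill fits.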
On the technique in general: qHTS replaces the single test concentration by a dilution series.

The target in experiment [2] is Glucocorticoid receptor (Homo sapiens) (UniProt P04150). The experiment can be described thus: qHTS assay for small molecule agonists of glucocorticoid receptor signaling (AID 588532; active = well fitted curve in the direction sought with a large enough effect in the signal ratio, with a control signal flat; the % refers to the signal ratio;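 note: 100% = dexamethasone at 0.1 µM and 0% = DMSO only wells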). The note with it: HeLa MMTV-bla, beta-lactamase ratio, agonist, 18 h; stronger effect = higher value; percent of dexamethasone control, DMSO zero. In short, it runs like this:
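HeLa GRE-bla reporter cells; 18 h compound exposure at 37 C; 2 h CCF4 loading at room temperature; fluorescence at 460 and 530 nm; EC50 by Hill equation.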

Experiment [3] has the same target. The experiment can be described thus: qHTS assay for small molecule antagonists of glucocorticoid receptor signaling (AID 588533; active = well fitted inhibition curve with a large enough effect in the signal ratio, with a control signal flat, not every such curve was filed as active; the % refers to the signal ratio; note: % is set by controls: 0 for no effect and ±100 for the full control effect). In short, it runs like this: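 Antagonist-mode qHTS: compound titrations added to GRE-bla HeLa cells, then dexamethasone 2 nM final; 18 h, 37 C. CCF4 FRET fluorescence normalized to dexamethasone and DMSO; IC50 from Hill fit.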
The nature of experiment [4]: qHTS assay for small molecule antagonists of peroxisome proliferator-activated receptor delta signaling (AID 588535; active = well fitted inhibition curve with a large enough effect in the signal ratio, with a control signal flat, not every such curve was filed as active; the % refers to the signal ratio;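 for max response: cells co-treated with a PPAR-delta agonist as stimulator during compound exposure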). The note with it: HEK293T PPARd-UAS-bla, beta-lactamase FRET ratio, 18 h; 460 nm channel. In short, it runs like this:
(§1)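 Antagonist-mode beta-lactamase reporter (GeneBLAzer PPAR-delta-UAS-bla) in HEK293T cells, 2% charcoal/dextran FBS, 4000 cells/well. Compound titrations, 18 h at 37 C; CCF4 ratio read, IC50 and efficacy from Hill fits.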

The target of experiment [5] is Peroxisome proliferator-activated receptor delta (Homo sapiens) (UniProt Q03181). The experiment is described as above. In a few lines: as §1
Experiment [6] deals with Peroxisome proliferator-activated receptor gamma (Homo sapiens) (UniProt P37231). The experiment can be described thus: qHTS assay for small molecule agonists of peroxisome proliferator-activated receptor gamma signaling (AID 588536; active = well fitted curve in the direction sought with a large enough effect in the signal ratio, with a control signal flat, not every such curve was filed as active; the % refers to the signal ratio;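 note: 0% = DMSO basal wells and 100% = rosiglitazone at 2 µM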). In short, it runs like this: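 Ratiometric blue/green fluorescence (405 nm excitation; 460 and 530 nm emission) from CCF4-loaded HEK293 reporter cells serves as signal. Exposure to test compounds lasts 16 h at 37 C in medium containing 1% charcoal/dextran-treated serum.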

Experiment [7] shares this target. Put plainly: qHTS assay for small molecule antagonists of peroxisome proliferator-activated receptor gamma signaling (AID 588537; active = well fitted inhibition curve with a large enough effect in the signal ratio, with a control signal flat, not every such curve was filed as active; the % refers to the signal ratio;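 note: reporter cells co-stimulated with 50 nM rosiglitazone agonist during compound treatment; % of control where 0% means no effect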). In short, it runs like this:
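PPARγ-UAS-bla HEK293 cells (3000/well) in 1% charcoal/dextran-stripped FBS are treated with compound, then stimulated with 50 nM rosiglitazone for 16 h at 37 °C. Read-out is CCF4 β-lactamase fluorescence after 2 h at RT. IC50 comes from Hill fits normalised to rosiglitazone and DMSO.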

Experiment [8] addresses Vitamin D3 receptor (Homo sapiens) (UniProt P11473). Put plainly: qHTS assay for small molecule antagonists of vitamin D receptor signaling (AID 588541).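 Note: receptor activated by calcitriol during compound treatment; series mostly up to about 77 µM; % is set by controls: 0 for no effect and ±100 for the full control effect.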 In a few lines:
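VDR-UAS-bla HEK293T cells in 2% charcoal-stripped FBS were stimulated with 1-alpha,25-dihydroxyvitamin D3 (3 nM final) plus compound for 16 h at 37 C. The beta-lactamase CCF4 readout was normalized to 50 nM agonist and DMSO, and Hill fits gave IC50.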

Experiment [9] has the same target. Put plainly: qHTS assay for small molecule agonists of vitamin D receptor signaling (AID 588543).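 Note: 0% = DMSO basal and 100% = reference agonist control.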 In a few lines: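 Agonist-mode beta-lactamase reporter: HEK293T VDR-UAS-bla cells in charcoal-stripped 2% FBS, compound series 16 h 37 C, CCF4 2 h RT. EC50 from Hill fit, scaled against DMSO and 50 nM calcitriol control.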
Experiment [10] is described as follows: qHTS assay for small molecule agonists of retinoid X receptor alpha signaling (AID 588544).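 For activation: 0% = DMSO basal wells and 100% = reference agonist.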 The note with it: HEK293T RXRa-UAS-bla, beta-lactamase reporter, 18 h; 530 nm emission.
Experiment [11] deals with Retinoic acid receptor RXR-alpha (Homo sapiens) (UniProt P19793). Described as above.
Experiment [12] has as its target Thyroid hormone receptor beta (Homo sapiens) (UniProt P10828). The experiment can be described thus: qHTS assay for small molecule agonists of thyroid hormone receptor beta signaling (AID 588545).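 Note: 0% = DMSO only and 100% = 10 nM T3.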 In a few lines: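 Stimulation of a TR-driven beta-lactamase reporter was quantified in GripTite HEK 293 cells. Compound series ran for 18 hrs; curves were normalized to T3 and DMSO controls and fitted to yield EC50.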

The nature of experiment [13]: qHTS assay for small molecule antagonists of retinoid X receptor alpha signaling (AID 588546; active = well fitted inhibition curve with a large enough effect in the signal ratio, with a control signal flat, not every such curve was filed as active; the % refers to the signal ratio;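 note: cells stimulated with 9-cis-retinoic acid as agonist; % is set by controls: 0 for no effect and ±100 for the full control effect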). The note with it: HEK293T RXRa-UAS-bla, beta-lactamase ratio, antagonist mode; measured here: W530 green channel, cytotoxicity proxy. In a few lines:
(§2)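 Beta-lactamase reporter inhibition, read as CCF4 fluorescence ratio (ex 405, em 460/530 nm) after 2 h at RT. HEK293T UAS-bla cells, 2500/well, were stimulated with 9-cis-RA at 500 or 100 nM final alongside test compound for 18 h at 37 C.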

Experiment [14] addresses Retinoic acid receptor RXR-alpha (Homo sapiens) (UniProt P19793). The experiment is described as above. The note with it: HEK293T RXRa-UAS-bla, beta-lactamase ratio, antagonist mode. In a few lines:
as §2

The target in experiment [15] is Thyroid hormone receptor beta (Homo sapiens) (UniProt P10828). The experiment can be described thus: qHTS assay for small molecule antagonists of thyroid hormone receptor beta signaling (AID 588547; active = well fitted inhibition curve with a large enough effect in the signal ratio, with a control signal flat, not every such curve was filed as active; the % refers to the signal ratio). The note with it: TR-UAS-bla HEK293, beta-lactamase ratio, antagonist mode, 18 h. In short, it runs like this:
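TR-UAS-bla GripTite HEK293 cells in 2% charcoal/dextran FBS medium; compounds 0.59 nM to 92 uM with T3 at 0.4nM final, 18 h at 37 C. Beta-lactamase read by CCF4 fluorescence (460/530 nm); Hill fits gave IC50 and efficacy.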

Experiment [16] deals with Voltage-gated inwardly rectifying potassium channel KCNH2 (Homo sapiens) (UniProt Q12809). Put plainly: qHTS Assay for Small Molecule Inhibitors of the Human hERG Channel Activity (AID 588834; active = well fitted inhibition curve with a large enough effect;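 note: top concentration of the series differs between compounds; % is set by controls: 0 for no effect and ±100 for the full control effect; lower thallium flux fluorescence means stronger hERG block; nearly all actives have a fitted effect of over 50% in size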). In short, it runs like this: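 Kinetic FDSS fluorescence; U2OS + hERG BacMam (~100 virus particles/cell); FluxOR Tl+ flux; ~10 min cpd; AC50 (Hill).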
Experiment [17] is described as follows: qHTS assay for small molecule activators of the p53 signaling pathway (AID 651743; active = well fitted activation curve with a large enough effect in the signal ratio, not every such curve was filed as active; the % refers to the signal ratio; note: series mostly up to about 92 µM; % of control where 0% means no effect). The note with it: HCT-116 p53RE-bla, beta-lactamase FRET ratio, 16 h; stronger effect = higher value. In a few lines: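 p53RE-bla HCT-116 cells carrying a beta-lactamase reporter under p53 response elements were exposed to compounds for 16 hours at 37 C. Reporter activity read as fluorescence after 2 hours at room temperature with LiveBLAzer B/G FRET substrate.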

Experiment [18] is described as follows: qHTS assay for small molecule activators of the nuclear factor-kappa B (NF-kB) signaling pathway (AID 651749; active = well fitted activation curve with a large enough effect in the signal ratio; the % refers to the signal ratio; note: series mostly up to about 77 µM; % of control where 0% means no effect). The note with it: NF-kB-bla ME-180 cells, beta-lactamase FRET ratio, 16 h; stronger effect = higher value. In a few lines:
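NF-kB-bla ME-180 cells carrying a beta-lactamase reporter under an NF-kB response element, 2,000 cells/well, exposed to compound for 16 hr at 37C; FRET-based beta-lactamase fluorescence read-out of pathway activation.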

Experiment [19] concerns the target Androgen receptor (Homo sapiens) (UniProt P10275). The experiment can be described thus: qHTS assay for small molecule antagonists of androgen receptor signaling (AID 588516; active = well fitted curve in the direction sought with a large enough effect in the signal ratio, with a control signal flat, not every such curve was filed as active; the % refers to the signal ratio; note: % is set by controls: 0 for no effect and ±100 for the full control effect). In a few lines: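 Antagonist mode: inhibition of R1881-stimulated (10 nM final) bla reporter in GeneBLAzer AR HEK 293 cells, 16 h at 37C, compounds titrated. IC50 and efficacy from Hill-equation fits of 405/460–530 nm FRET ratios.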

The nature of experiment [20]: qHTS assay for small molecule agonists of the antioxidant response element (ARE) signaling pathway (AID 651741; active = well fitted activation curve with a large enough effect in the signal ratio; the % refers to the signal ratio; note: % of control where 0% means no effect). In a few lines: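 CellSensor ARE-bla HepG2 cells (2,000/well) carrying ARE-driven beta-lactamase, exposed 16 h at 37 C. LiveBLAzer B/G FRET substrate added for 2 h at room temperature; fluorescence intensity read.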

Records with an inconclusive call do not appear. Activity calls are given as the source filed them. Unless noted, calls come from the whole dose curve.

Chain of Voltage-gated inwardly rectifying potassium channel KCNH2 (Homo sapiens) (Q12809 whole entry, looked up): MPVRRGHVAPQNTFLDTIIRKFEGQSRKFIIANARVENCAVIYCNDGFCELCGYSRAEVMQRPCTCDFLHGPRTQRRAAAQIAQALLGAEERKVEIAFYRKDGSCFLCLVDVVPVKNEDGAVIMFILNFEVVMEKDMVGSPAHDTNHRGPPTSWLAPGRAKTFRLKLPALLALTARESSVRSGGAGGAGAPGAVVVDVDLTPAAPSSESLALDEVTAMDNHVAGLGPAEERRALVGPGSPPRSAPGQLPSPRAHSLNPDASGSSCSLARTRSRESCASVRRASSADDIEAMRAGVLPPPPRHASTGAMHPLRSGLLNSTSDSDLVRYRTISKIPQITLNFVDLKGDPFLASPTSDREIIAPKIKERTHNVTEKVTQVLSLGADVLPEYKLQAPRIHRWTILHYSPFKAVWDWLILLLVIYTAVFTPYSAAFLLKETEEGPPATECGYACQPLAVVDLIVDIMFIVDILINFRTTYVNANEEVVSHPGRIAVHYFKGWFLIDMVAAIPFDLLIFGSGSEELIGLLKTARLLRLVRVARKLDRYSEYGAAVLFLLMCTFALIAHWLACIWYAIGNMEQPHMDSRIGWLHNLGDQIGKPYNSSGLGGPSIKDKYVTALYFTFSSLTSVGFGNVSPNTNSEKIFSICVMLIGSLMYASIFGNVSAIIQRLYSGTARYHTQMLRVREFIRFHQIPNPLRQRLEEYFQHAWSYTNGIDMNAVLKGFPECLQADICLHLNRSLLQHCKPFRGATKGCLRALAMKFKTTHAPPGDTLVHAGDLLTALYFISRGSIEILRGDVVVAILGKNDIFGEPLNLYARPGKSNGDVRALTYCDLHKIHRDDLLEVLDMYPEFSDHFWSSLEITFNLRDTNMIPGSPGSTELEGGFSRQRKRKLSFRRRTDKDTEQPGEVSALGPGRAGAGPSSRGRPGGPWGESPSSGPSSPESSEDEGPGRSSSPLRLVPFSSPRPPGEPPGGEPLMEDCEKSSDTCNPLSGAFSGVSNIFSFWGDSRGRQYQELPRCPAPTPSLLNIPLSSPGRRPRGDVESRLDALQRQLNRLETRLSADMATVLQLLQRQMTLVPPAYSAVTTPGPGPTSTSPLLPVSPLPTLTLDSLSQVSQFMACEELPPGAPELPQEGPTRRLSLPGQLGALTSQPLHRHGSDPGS
Chain of Glucocorticoid receptor (Homo sapiens) (P04150 whole entry, looked up): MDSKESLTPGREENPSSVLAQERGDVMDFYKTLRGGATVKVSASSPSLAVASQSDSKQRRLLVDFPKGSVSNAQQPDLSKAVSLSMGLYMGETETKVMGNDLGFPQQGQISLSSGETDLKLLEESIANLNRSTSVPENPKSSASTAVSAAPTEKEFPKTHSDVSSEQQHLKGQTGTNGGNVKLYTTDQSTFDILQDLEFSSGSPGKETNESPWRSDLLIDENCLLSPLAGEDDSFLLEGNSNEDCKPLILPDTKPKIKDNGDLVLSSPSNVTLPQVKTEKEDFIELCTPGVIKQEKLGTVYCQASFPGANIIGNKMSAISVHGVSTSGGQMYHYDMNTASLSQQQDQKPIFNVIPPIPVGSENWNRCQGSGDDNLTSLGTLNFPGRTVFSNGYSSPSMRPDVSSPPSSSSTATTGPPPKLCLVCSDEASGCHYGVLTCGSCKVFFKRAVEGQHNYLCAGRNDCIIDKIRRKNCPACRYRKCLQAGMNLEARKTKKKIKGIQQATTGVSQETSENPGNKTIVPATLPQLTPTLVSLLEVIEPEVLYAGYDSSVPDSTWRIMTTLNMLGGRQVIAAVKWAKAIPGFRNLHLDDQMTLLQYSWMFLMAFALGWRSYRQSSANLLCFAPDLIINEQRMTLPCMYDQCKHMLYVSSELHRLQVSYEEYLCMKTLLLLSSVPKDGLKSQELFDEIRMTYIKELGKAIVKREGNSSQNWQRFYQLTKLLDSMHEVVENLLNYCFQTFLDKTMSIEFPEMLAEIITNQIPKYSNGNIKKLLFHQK
Chain of Peroxisome proliferator-activated receptor delta (Homo sapiens) (Q03181 whole entry, looked up): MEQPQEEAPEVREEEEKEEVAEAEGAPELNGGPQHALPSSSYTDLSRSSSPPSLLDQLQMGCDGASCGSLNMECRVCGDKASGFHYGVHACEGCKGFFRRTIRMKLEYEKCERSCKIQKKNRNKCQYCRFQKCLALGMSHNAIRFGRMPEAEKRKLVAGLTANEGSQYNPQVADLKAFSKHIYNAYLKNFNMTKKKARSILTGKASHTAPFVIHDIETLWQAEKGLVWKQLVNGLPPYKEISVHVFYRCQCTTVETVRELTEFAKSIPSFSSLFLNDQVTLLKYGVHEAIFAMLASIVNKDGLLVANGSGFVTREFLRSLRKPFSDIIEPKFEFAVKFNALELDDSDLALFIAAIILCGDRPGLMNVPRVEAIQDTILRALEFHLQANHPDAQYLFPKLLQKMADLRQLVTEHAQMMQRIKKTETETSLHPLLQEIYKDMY
Chain of Retinoic acid receptor RXR-alpha (Homo sapiens) (P19793 whole entry, looked up): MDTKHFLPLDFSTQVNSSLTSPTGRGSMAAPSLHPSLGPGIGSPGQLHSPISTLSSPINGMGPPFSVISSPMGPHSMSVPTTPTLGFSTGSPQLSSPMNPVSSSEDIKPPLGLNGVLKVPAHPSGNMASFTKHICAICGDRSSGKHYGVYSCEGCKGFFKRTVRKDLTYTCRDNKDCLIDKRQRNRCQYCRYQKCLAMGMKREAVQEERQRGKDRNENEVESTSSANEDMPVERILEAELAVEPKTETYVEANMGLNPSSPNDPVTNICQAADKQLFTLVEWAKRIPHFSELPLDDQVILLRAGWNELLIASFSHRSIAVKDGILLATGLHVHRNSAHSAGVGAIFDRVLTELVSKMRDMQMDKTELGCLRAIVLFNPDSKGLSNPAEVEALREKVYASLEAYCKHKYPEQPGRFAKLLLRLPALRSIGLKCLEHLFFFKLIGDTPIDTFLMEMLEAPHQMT
Chain of Vitamin D3 receptor (Homo sapiens) (P11473 whole entry, looked up): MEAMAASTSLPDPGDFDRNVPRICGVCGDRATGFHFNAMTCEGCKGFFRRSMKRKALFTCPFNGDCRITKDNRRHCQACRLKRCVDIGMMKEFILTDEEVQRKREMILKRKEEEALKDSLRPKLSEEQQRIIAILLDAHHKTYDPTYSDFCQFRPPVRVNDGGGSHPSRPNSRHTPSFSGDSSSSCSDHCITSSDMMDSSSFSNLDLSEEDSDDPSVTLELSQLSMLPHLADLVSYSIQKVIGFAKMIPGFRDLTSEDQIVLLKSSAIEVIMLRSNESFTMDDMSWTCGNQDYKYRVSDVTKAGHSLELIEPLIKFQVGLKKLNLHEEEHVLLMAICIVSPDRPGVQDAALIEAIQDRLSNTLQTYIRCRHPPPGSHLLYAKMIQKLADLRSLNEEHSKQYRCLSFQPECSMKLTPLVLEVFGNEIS
Chain of Peroxisome proliferator-activated receptor gamma (Homo sapiens) (P37231 whole entry, looked up): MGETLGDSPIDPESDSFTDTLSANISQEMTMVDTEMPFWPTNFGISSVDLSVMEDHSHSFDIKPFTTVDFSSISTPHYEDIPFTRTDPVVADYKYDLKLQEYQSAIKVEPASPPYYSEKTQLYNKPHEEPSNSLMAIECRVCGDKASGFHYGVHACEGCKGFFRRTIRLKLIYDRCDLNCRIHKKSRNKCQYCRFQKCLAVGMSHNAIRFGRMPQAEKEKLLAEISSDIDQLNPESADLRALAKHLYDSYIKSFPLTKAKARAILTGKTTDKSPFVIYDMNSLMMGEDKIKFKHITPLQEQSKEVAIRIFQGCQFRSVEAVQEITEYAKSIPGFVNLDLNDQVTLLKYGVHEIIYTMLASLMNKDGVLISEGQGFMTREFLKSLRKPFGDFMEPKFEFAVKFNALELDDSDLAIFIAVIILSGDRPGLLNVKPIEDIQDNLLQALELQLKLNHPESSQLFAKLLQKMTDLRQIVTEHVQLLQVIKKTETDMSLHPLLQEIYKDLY
Chain of Androgen receptor (Homo sapiens) (P10275 whole entry, looked up): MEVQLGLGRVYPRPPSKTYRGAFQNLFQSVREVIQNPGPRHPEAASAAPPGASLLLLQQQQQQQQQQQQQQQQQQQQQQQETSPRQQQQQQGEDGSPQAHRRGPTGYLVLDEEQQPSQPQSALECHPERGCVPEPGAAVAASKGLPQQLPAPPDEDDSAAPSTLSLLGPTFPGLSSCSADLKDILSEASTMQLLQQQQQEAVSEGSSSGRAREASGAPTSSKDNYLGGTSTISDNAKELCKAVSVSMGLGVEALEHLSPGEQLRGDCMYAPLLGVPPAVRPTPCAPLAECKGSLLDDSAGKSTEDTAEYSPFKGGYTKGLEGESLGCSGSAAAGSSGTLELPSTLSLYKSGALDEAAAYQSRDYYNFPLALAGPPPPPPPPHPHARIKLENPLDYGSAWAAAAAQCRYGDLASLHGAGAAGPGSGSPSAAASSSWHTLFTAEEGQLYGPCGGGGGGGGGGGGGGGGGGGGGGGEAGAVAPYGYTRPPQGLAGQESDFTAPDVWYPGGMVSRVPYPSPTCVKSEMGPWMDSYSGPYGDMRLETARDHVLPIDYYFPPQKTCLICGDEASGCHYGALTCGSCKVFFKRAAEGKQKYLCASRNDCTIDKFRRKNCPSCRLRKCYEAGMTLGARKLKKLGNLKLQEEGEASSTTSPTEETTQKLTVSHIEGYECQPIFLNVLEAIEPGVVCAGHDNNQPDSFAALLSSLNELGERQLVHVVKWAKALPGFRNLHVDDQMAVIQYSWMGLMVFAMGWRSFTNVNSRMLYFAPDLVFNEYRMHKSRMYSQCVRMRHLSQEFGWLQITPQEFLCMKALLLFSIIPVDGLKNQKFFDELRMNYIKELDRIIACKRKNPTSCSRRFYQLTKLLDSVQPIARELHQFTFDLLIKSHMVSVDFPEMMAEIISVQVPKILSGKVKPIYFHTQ

As for `Cc1ccc(Cl)cc1N`, the outcome in [1], in [3], in experiment [6], in experiment [7], in experiment [8] and in experiment [9] was inactive. The call in experiment [11] and in experiment [12] was inactive. Besides, the activation in experiment [2] is -7.53% (inactive); in experiment [17], 0.545% (inactive); in experiment [18], 0.369% (inactive). Besides, the max response was -18.2% in experiment [4], 3.01% in experiment [10], -7.87% in [13] and 0.248% (inactive) in [14]. The Potency entry in experiment [5] and in [16] was “inactive” each time. In addition, in experiment [15], the activity change % (negative = inhibition) was -4.43% (inactive).

Turning to `Cc1ccc(N(C)C)cc1`, the compound was called inactive in experiment [19], in experiment [3], in experiment [6], in [9] and in [11]. Also, the results for the activation in [2], in experiment [17] and in [18] were -4.85% (inactive), -2.63% (inactive) and -0.0617% (inactive), respectively. In addition, the max response in experiment [4] is 17.3%; in [10], 5.65%; in experiment [13], -1.89%; in experiment [14] it was 25.4% (inactive). For the same compound, the Potency entry in experiment [5], in experiment [16] and in experiment [20] was “inactive” in each case. For the same compound, the activity change % (negative = inhibition) in experiment [15] was 13.9% (inactive).

`CC(=C/C=C/C(C)=C/C=C/C=C(C)/C=C/C=C(C)/C=C/C(=O)O)/C=C/C(=O)O`: the outcome in experiment [19], in experiment [3], in experiment [6], in [7], in experiment [9] and in [11] was inactive. Moreover, the compound was classed as inactive in experiment [12]. For the same compound, the activation is -6.11% (inactive) in experiment [2], -0.825% (inactive) in [17] and -0.299% (inactive) in [18]. For the same compound, the max response in experiment [4] is 11.7%; in experiment [10], -15.4%; in experiment [13], -2.63%; in experiment [14] it was -3.15% (inactive). Besides, the Potency result in experiment [5] and in experiment [16] was “inactive” each time. Further, the activity change % (negative = inhibition) in experiment [15] is -8.7% (inactive).

Take `Cc1ccc2cccnc2c1`: the compound was called inactive in experiment [19], in experiment [1], in experiment [3], in [6], in experiment [8] and in experiment [11]. The outcome in experiment [12] was inactive. Also, the activation is -3.65% (inactive) in experiment [2] and -4.94% (inactive) in experiment [17]. Moreover, the max response in experiment [10] is 5.51%; in [13], 6%; in experiment [14] it was 0.426% (inactive). For the same compound, in [15], the activity change % (negative = inhibition) was 17% (inactive). For the same compound, the Potency entry in [16] and in [20] was “inactive” each time.

On to `CC(C)c1ccccc1`, for which the compound was classed as inactive in experiment [19], in experiment [3], in experiment [6], in [7], in [8] and in experiment [11]. For the same compound, the compound was called inactive in experiment [12]. Further, the activation in [2] is -12.7% (inactive); in [17] it was 0.723% (inactive); in experiment [18], -1.2% (inactive). The figures for the max response in [10], in experiment [13] and in experiment [14] were -7.95%, 7.79% and 6.96% (inactive), respectively. Further, the activity change % (negative = inhibition) in [15] is 6.43% (inactive). The Potency result in [20] was “inactive”.

As to `CCOc1ccc(NC(C)=O)cc1N`, the result in [19], in [6], in experiment [9], in experiment [11] and in experiment [12] was inactive. Further, the max response is -0.981% in experiment [4] and 3.78% in experiment [10]. The Potency result in experiment [5], in experiment [16] and in experiment [20] was “inactive” throughout. Moreover, the activation in [17] was -6.53% (inactive); in [18], -1.6% (inactive).

Regarding `CCCC(C)CO` (configuration not stated), the result in [19], in experiment [3], in experiment [6], in experiment [7] and in experiment [11] was inactive. Besides, the activation in [2] was 0.0234% (inactive); in experiment [17], 0.0206% (inactive); in experiment [18], -0.126% (inactive). In addition, the max response in experiment [4] is -16%; in [10], -14.8%; in experiment [13] it was 5%; in experiment [14] it was -5.45% (inactive). In addition, in [5], the Potency entry was “inactive”. In addition, in [15], the activity change % (negative = inhibition) was 6.59% (inactive).

Source of the values: PubChem BioAssay (NCATS).
